Compound activity: PubChem BioAssay, Johns Hopkins Ion Channel Center
Hits are enriched below; roughly 1.6% of the tested compounds scored in any of these assays.
KCNQ2 enhance: potentiators of rat KCNQ2 potassium channel; O88943; CHO-K1 KCNQ2, FluxOR thallium flux fluorescence; hits give high values; B-score at 10 µM; 310,000 tested, 0.54% active; AID 2239;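 active = fluorescence ratio B-score at least 3 SD of library B-scores, with initial fluorescence B-score within 3 of them, cut at about 5.3 in these data; same plate scores as AID 2156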;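 note: B-score of peak minus minimum over baseline fluorescence ratio after K+ and Tl+ stimulus; positive B-score means potentiation of KCNQ2 with more thallium influx and brighter signal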
KCNQ2 block: KCNQ2 (rat) channel inhibition; O88943; CHO-K1 KCNQ2, FluxOR thallium flux, 20 min; hits give low values; B-score at 10 µM; 310,000 tested, 1.1% active; AID 2156;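 active = fluorescence ratio B-score at most minus 3 library SDs, with starting brightness B-score within 2 library SDs, cut at about -5.5 in these data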
KCNQ2 block conf: rat KCNQ2 channel inhibition, confirmatory screen; activity change, negative = inhibition, % at 10 µM; shares compounds with KCNQ2 block; 1,000 tested, 57% active; AID 493025; KCNQ2-expressing cells, thallium flux; hits give low values;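 note: 0% = vehicle wells and values are ratio percent relative to vehicle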
KCNQ1 spec: human KCNQ1 activity in KCNQ2 inhibitor specificity screen; shares compounds with KCNQ2 block; KCNQ1-expressing cells, FluxOR thallium flux fluorescence; hits give low values; activity change, negative = inhibition, % at 10 µM; 1,000 tested, 15% active; AID 493026;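 active = activity change at least 3 SD of negative controls below their mean in both duplicate wells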;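 note: CHO cells stably transfected with KCNQ1 and depolarized by potassium stimulus; peak minus minimum fluorescence over baseline after thallium addition; 0% = vehicle negative control and -100% = blank without thallium stimulus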
Target sequence (P51787 whole entry, looked up): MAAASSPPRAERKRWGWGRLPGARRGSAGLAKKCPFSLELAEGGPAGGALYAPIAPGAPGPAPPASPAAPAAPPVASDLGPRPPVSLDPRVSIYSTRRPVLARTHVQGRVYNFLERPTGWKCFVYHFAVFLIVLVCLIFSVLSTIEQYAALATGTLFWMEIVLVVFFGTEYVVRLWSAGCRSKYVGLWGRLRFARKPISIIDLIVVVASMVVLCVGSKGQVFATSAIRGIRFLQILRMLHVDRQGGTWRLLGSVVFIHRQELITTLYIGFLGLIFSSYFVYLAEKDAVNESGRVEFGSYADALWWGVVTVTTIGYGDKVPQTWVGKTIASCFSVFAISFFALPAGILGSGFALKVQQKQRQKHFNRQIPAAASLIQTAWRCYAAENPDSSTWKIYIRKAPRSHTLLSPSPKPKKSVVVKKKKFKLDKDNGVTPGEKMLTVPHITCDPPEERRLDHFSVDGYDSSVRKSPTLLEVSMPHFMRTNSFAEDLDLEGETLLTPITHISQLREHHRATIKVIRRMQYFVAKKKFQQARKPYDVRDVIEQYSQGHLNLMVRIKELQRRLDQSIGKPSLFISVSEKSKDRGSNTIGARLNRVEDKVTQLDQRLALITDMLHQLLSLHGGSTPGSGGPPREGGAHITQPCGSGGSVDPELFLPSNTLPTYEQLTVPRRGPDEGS
CHO parental ctr: activity in parental CHO cells lacking KCNQ2. shares compounds with KCNQ2 block. thallium flux counter-screen; hits give low values. activity change, % at 10 µM. 1,000 tested, 14% active. AID 493029;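 note: 0% = vehicle negative controls with stimulus buffer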
KCNQ2 inh confirm: blocks rat KCNQ2 current in automated patch clamp | calls only at 10 µM | KCNQ2-expressing cells | 550 tested, 49% active | shares compounds with KCNQ2 block
* hit, by the source's call; i = inactive; · = not tested or not shown; + = active, no number. Unless noted, the rule behind the calls is not given here.

SMILES | KCNQ2 enhance | KCNQ2 block | KCNQ2 block conf | KCNQ1 spec | CHO parental ctr | others
CCOC(=O)c1c(-c2ccccc2)csc1NC(=O)CSc1nnc(C)s1 | · | i | · | · | ·
COc1ccc(Cl)cc1NS(=O)(=O)c1cccc(C(=O)NCC2(N(C)C)CCCCC2)c1 | · | i | · | · | ·
CC(C)Cn1c(O)c(N=NC(=O)c2cccc(S(=O)(=O)N3CCCCC3)c2)c2ccccc21 | -9.3 | -9.3* | i | i | i
COc1cccc(-n2c(SCC(=O)Nc3nc4ccccc4s3)nc3ccccc3c2=O)c1 | -7 | -7* | i | i | i
O=CN1CCN(C(=O)CC(c2ccccc2)c2cc(Br)ccc2O)CC1 (stereo unspecified) | 0.56 | i | · | · | ·
Cc1ccc(NS(=O)(=O)c2cccc(C(=O)NCC(c3ccc(F)cc3)N3CCOCC3)c2)cc1 (stereo unspecified) | · | i | · | · | ·
O=C(NCCN1CCCCC1)c1ccc(F)cc1Cl | 0.36 | i | · | · | ·
O=C(NC(=S)Nc1cccc(Cl)c1N1CCCCC1)c1cccs1 | 2.2 | i | · | · | ·
O=C(O)c1cccc(NS(=O)(=O)c2cc(S(=O)(=O)c3ccc(Cl)cc3)ccc2Cl)c1 | 0.12 | i | · | · | ·
COc1ccccc1NC(=O)/C(C#N)=C/c1cccnc1 | · | i | · | · | ·
CCOC(=O)CNC(=O)COc1ccc(Cl)cc1Br | · | i | · | · | ·
COc1ccc(Cl)cc1C(=O)Nc1ccccc1N1CCCCC1 | -7.5 | -7.5* | -32%* | i | i | KCNQ2 inh confirm=i
COc1cc(C)c(Br)cc1S(=O)(=O)N1CCCC1 | 0.76 | i | · | · | ·
CN(C)S(=O)(=O)c1ccc(N2CCCC2)c(C(=O)NNC(=O)c2ccc(Br)cc2)c1 | -10 | -10* | -24%* | i | i | KCNQ2 inh confirm=+
Cc1cccc(C(=O)N(c2ccccn2)C(C)c2ccco2)c1 (stereo unspecified) | · | i | · | · | ·
COc1ccccc1NC(=O)c1cc(-c2ccc(C)o2)nc2ccccc12 | -8.1 | -8.1* | -34%* | i | i | KCNQ2 inh confirm=+
COC(=O)C(NC(=O)c1ccccc1)(Nc1nc(C)cs1)C(F)(F)F (stereo unspecified) | -8.5 | -8.5* | i | i | i
Nc1cc(=O)[nH]c(SCc2nnnn2-c2ccc(Cl)cc2)n1 | 0.01 | i | · | · | ·
COc1ccc(S(=O)(=O)N2CCCC2CNC(=O)C(=O)NCc2cccs2)cc1 (stereo unspecified) | 0.03 | i | · | · | ·
COc1ccc(C2CC(c3c(-c4ccccc4)c4cc(Cl)ccc4[nH]c3=O)=NN2S(C)(=O)=O)cc1 (stereo unspecified) | 0.16 | i | · | · | ·
COC(=O)c1cc(C(=O)OCC(=O)NC(=O)c2ccccc2)cc([N+](=O)[O-])c1 | 0.97 | i | · | · | ·
CN(c1ccc(OCC(=O)Nc2nc3ccccc3s2)cc1)S(=O)(=O)c1ccccc1 | · | i | · | · | ·
O=C(Oc1ccc2ccccc2c1Br)N1CCCCCC1 | -6.7 | -6.7* | i | i | i
Cc1ccc(N2C(=O)N(CC(=O)NCc3ccccc3Cl)C(=O)C2C)cc1 (stereo unspecified) | -6.6 | -6.6* | -28%* | i | i | KCNQ2 inh confirm=+
CN1CCN(C(=O)C(N)Cc2ccccc2)CC1 (stereo unspecified) | 0.11 | i | · | · | ·
SMILES | KCNQ2 enhance | KCNQ2 block | KCNQ2 block conf | KCNQ1 spec | CHO parental ctr | others
Cc1c(C)n(C(=O)CN2CCN(c3ccccc3)CC2)c2ccccc12 | -7.8 | -7.8* | i | i | i
Cc1ccccc1CC1(CO)CCCN(C(=O)CCC(=O)c2ccccc2)C1 (stereo unspecified) | -8.6 | -8.6* | -30%* | i | i | KCNQ2 inh confirm=+
O=C(CN(c1ccc(Cl)c(Cl)c1)S(=O)(=O)c1ccccc1)N1CCc2ccccc2C1 | -9.4 | -9.4* | -33%* | i | i | KCNQ2 inh confirm=+
COc1cccc(NC(=O)CN(C)C(=O)/C=C/c2cn(-c3ccccc3)nc2-c2ccc(C)cc2)c1 | -9.1 | -9.1* | -22%* | i | i | KCNQ2 inh confirm=i
COC(=O)c1cc(-c2cccs2)nn1-c1ccccc1 | 0.05 | i | · | · | ·
O=C(Nc1ccc(N2CCOCC2)cc1N1CCOCC1)c1ncoc1-c1cccc(F)c1 | · | i | · | · | ·
Cc1cccc(C)c1OCCNC(=O)OCc1ccccc1 | -6.9 | -6.9* | i | i | i
CCOc1ccc(N(CC(=O)N2CC=C(c3ccccc3)CC2)S(=O)(=O)c2c(C)noc2C)cc1 | -8.6 | -8.6* | i | i | i
CNC(=O)c1ccc(-c2sc3nc(N4CCOCC4)c4c(c3c2N)CCCC4)o1 | -9.5 | -9.5* | -22%* | i | i | KCNQ2 inh confirm=i
COc1ccccc1CC(=O)NC1CCCc2ccccc21 (stereo unspecified) | -7.1 | -7.1* | -24%* | i | i | KCNQ2 inh confirm=+
O=C(NCC(c1ccco1)N1CCc2ccccc2C1)c1cccc([N+](=O)[O-])c1 (stereo unspecified) | · | i | · | · | ·
COc1cccc(NC(=O)CN(C)C(=O)c2cc(-c3ccco3)nc3ccccc23)c1 | · | i | · | · | ·
O=C(OCC(=O)N1CCN(c2ccccc2)CC1)c1ccc(O)cc1O | · | i | · | · | ·
CCN(CC(=O)NCc1ccc(Cl)cc1)C(=O)c1oc2ccccc2c1C | -7 | -7* | -19%* | i | i | KCNQ2 inh confirm=+
CCn1c(=O)c(C(=O)NCc2ccccc2OC)c(O)c2ccccc21 | · | i | · | · | ·
CCC1CCCCN1C(=S)NC(=O)c1cccs1 (stereo unspecified) | 4.6 | i | · | · | ·
COc1ccc(NC(=O)c2ccc(C)cc2)c[n+]1[O-] | · | i | · | · | ·
Cc1cccc(/C=C2\Sc3ccc(C(=O)N4CCCCC4)cc3N(C)C2=O)c1 | · | i | · | · | ·
CC(NC(=O)c1cccs1)C(S)c1ccccc1 (stereo unspecified) | -11 | -11* | i | i | i
O=S(=O)(c1ccc(NC(=S)N/N=C/c2ccc(O)c(O)c2)cc1)N1CCOCC1 | · | i | · | · | ·
COc1ccc(N2CCN(C(=O)CN(C)S(=O)(=O)c3cc(C)ccc3OC)CC2)cc1 | · | i | · | · | ·
O=C(O)COc1ccc(=O)n(-c2ccccc2)n1 | 1.3 | i | · | · | ·
CCc1noc(C)c1C(=O)N(CC)CC(=O)Nc1ccccc1C(F)(F)F | 0.74 | i | · | · | ·
COc1ccc(N2CCOCC2)c(NC(=O)c2cccnc2)c1 | 0.27 | i | · | · | ·
CSCCC(NC(=O)c1ccccc1Cl)C(=O)N1CCC1 (stereo unspecified) | 0.67 | i | · | · | ·
SMILES | KCNQ2 enhance | KCNQ2 block | KCNQ2 block conf | KCNQ1 spec | CHO parental ctr | others
CCn1c(C(=O)O)c(CC(=O)N(C)c2ccc(OC)cc2OC)c2ccccc21 | · | i | · | · | ·
CC(=O)Oc1ccc([C@@H]2COc3c(ccc4c3C=CC(C)(C)O4)C2)c(OC(C)=O)c1 | · | i | · | · | ·
CCCCNC(=O)C(=O)NC(C)CCc1ccccc1 (stereo unspecified) | 0.77 | i | · | · | ·
COc1ccc(NC(=O)NCCN2CCN(c3cc(OC)ccc3OC)CC2)cc1 | 0.02 | i | · | · | ·
CCOc1ccc(Nc2nc(NCC3CCCO3)c3ccccc3n2)cc1 (stereo unspecified) | -6.7 | -6.7* | i | i | i
CCCN1C(=O)c2ccccc2NC1c1ccc(Cl)c(Cl)c1 (stereo unspecified) | · | i | · | · | ·
